# Several values for one entry are separate records, joined by “and”; a condition that tells them apart may be missing. Equal values may be shown once. Inconclusive results are not listed. Activity calls are given as the source filed them. Unless noted, the call rests on the fitted dose curve; in most records, active means well fitted curve in the direction sought with a large enough effect; inconclusive means small, poorly fitted or top-dose-only effect, or another doubt; inactive means no such curve, though single readings can be large; an effect the other way counts as inactive or inconclusive.
# Tests used:
# [1] = molecular target: Cytochrome P450 3A4 (Homo sapiens) (UniProt P08684); assay: qHTS Assay for Inhibitors and Substrates of Cytochrome P450 3A4 (AID 884); further: nearly all actives have a fitted effect of over 50% in size; further: potency means the concentration at half of the fitted maximal effect; on activity change, negative = inhibition: on the % scale 0 is the no-effect control and ±100 the full control effect
# How it was run: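 Luminescent readout of luciferin produced by CYP3A4 (20 nM) dealkylation of Luciferin-PPXE, 25 uM (its KM). NADPH-driven reaction ran 60 min at RT after 10 min compound preincubation; data scaled to 57 uM ketoconazole as 100% inhibition.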
# [2] = Confirmation and Secondary Assay for Modulators of Hemoglobin Beta Chain Splicing at IVS2 654 locus (AID 910);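 further: per-well total GFP intensity by laser scanning cytometry after 2-day treatment; % of control where 0% means no effect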
# How it was run: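 HeLa cells stably carrying EGFP interrupted by mutant beta-globin IVS2-654 intron (CMV-driven) were treated with compound for 2 days at 37C; corrected splicing was scored as total peak GFP intensity per well (488 nm excitation, 500-520 nm emission).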
# [3] = Confirmation and Secondary Assay for Modulators of Hemoglobin Beta Chain Splicing at IVS2 705 locus (AID 930);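 further: HeLa cells stably expressing the EGFP-705 splicing reporter; % of control where 0% means no effect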
# How it was run: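 Restored EGFP fluorescence after 2-day compound exposure reports splicing correction in IVS2-705 EGFP reporter HeLa cells; positive control was 500 nM splice-blocking PNA oligo. Signal measured as well total peak GFP intensity (488 nm excitation).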
# [4] = qHTS Assay for Lipid Storage Modulators (AID 1519; calls by dose curve); settings: Drosophila S3 cells, BODIPY lipid droplet/cell ratio, laser cytometry, cells loaded with oleic acid; for activity change, negative = inhibition: at 57.5 µM (top of the series)
# How it was run: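 Cells seeded at 5,000 per well were treated with compounds over a concentration series and loaded with oleic acid (400 uM, as added). Lipid droplet fluorescence (488 nm excitation, 500-530 nm channel) was read by laser-scanning cytometry and normalized to 20 uM Triacsin C.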
# [5] = molecular target: Ubiquitin carboxyl-terminal hydrolase 1 (Homo sapiens) (UniProt O94782); assay: Inhibitors of USP1/UAF1: Pilot qHTS (AID 504865);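 further: rhodamine fluorescence freed from ubiquitin-rhodamine substrate followed over time; top concentration of the series differs between compounds; on the % scale 0 is the no-effect control and ±100 the full control effect; nearly all actives have a fitted effect of over 35% in size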
# How it was run: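 1nM USP1/UAF1 + cpd, 15 min RT; start w/ Ub-Rho 150nM final; kinetic FL 480/540 nm, 6 reads q60 s. Buffer 50mM HEPES pH 7.8, 0.5mM EDTA, 1mM TCEP, 0.01% Tween-20, 0.1 mg/ml BSA.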
# [6] = molecular target: Cytochrome P450 3A4 (Homo sapiens) (UniProt P08684); assay: qHTS Assay for Activators of Cytochrome P450 3A4 (AID 885); further: nearly all actives have a fitted effect of over 65% in size
# How it was run: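 Luminescent readout of luciferin formed from 25 uM Luciferin-PPXE (KM level) by 20 nM CYP3A4 in 200 mM KPO4, with 60 min NADPH-driven reaction at room temperature after 10 min compound exposure. Ketoconazole (57 uM) defined 100% inhibition.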
# [7] = qHTS assay for small molecule antagonists of peroxisome proliferator-activated receptor delta signaling (AID 588535); settings: HEK293T PPARd-UAS-bla, beta-lactamase FRET ratio, 18 h; 460 nm channel;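 further: cells co-treated with a PPAR-delta agonist as stimulator during compound exposure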
# How it was run: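 Compounds tested in titration on PPAR-delta-UAS-bla HEK293T cells grown in charcoal/dextran-stripped serum (2%); beta-lactamase activity read via CCF4 emission at 460 and 530 nm.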
# [8] = molecular target: Peroxisome proliferator-activated receptor gamma (Homo sapiens) (UniProt P37231); assay: qHTS assay for small molecule agonists of peroxisome proliferator-activated receptor gamma signaling (AID 588536; active means well fitted curve in the direction sought with a large enough effect in the signal ratio, with a control signal flat, not every such curve was filed as active; the % refers to the signal ratio;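 further: 0% = DMSO basal wells and 100% = rosiglitazone at 2 µM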)
# How it was run: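 This is an agonist-mode beta-lactamase reporter assay in HEK293 PPAR-gamma-UAS-bla cells with 1% charcoal/dextran FBS. Compound titrations ran 16 h at 37 C before CCF4 detection. EC50 and efficacy are Hill fits scaled to 2 uM rosiglitazone (100%) and DMSO basal.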
# [9] = molecular target: Vitamin D3 receptor (Homo sapiens) (UniProt P11473); assay: qHTS assay for small molecule antagonists of vitamin D receptor signaling (AID 588541; calls by dose curve;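 further: receptor activated by calcitriol during compound treatment; on the % scale 0 is the no-effect control and ±100 the full control effect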)
# How it was run: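 VDR-UAS-bla HEK293T cells (2000/well, 2% charcoal-stripped FBS) were treated with titrated compounds plus 1-alpha,25-dihydroxyvitamin D3 (50 nM or 3 nM final) for 16 h at 37 C. CCF4 beta-lactamase fluorescence was read; Hill fits gave IC50.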
# [10] = qHTS assay for small molecule agonists of retinoid X receptor alpha signaling (AID 588544); settings: HEK293T RXRa-UAS-bla, beta-lactamase reporter, 18 h; 530 nm emission
# [11] = qHTS assay for small molecule antagonists of retinoid X receptor alpha signaling (AID 588546; active means well fitted inhibition curve with a large enough effect in the signal ratio, with a control signal flat, not every such curve was filed as active; the % refers to the signal ratio;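 further: cells stimulated with 9-cis-retinoic acid as agonist; on the % scale 0 is the no-effect control and ±100 the full control effect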); settings: HEK293T RXRa-UAS-bla, beta-lactamase ratio, antagonist mode; measured here: W530 green channel, cytotoxicity proxy
# How it was run: (§1)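 Beta-lactamase reporter inhibition, read as CCF4 fluorescence ratio (ex 405, em 460/530 nm) after 2 h at RT. HEK293T UAS-bla cells, 2500/well, were stimulated with 9-cis-RA at 500 or 100 nM final alongside test compound for 18 h at 37 C.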
# [12] = molecular target: Retinoic acid receptor RXR-alpha (Homo sapiens) (UniProt P19793); assay: as above; settings: HEK293T RXRa-UAS-bla, beta-lactamase ratio, antagonist mode
# How it was run: as §1
# [13] = qHTS assay for small molecule activators of the p53 signaling pathway (AID 651743; active means well fitted activation curve with a large enough effect in the signal ratio, not every such curve was filed as active; the % refers to the signal ratio; further: % of control where 0% means no effect); settings: HCT-116 p53RE-bla, beta-lactamase FRET ratio, 16 h; activation: stronger effect = higher value
# How it was run: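 Here HCT-116 cells with an integrated p53-responsive beta-lactamase gene were incubated with compounds (16 hours, 37 C) after a 5-hour plating period; beta-lactamase activity was detected as fluorescence intensity via B/G FRET substrate.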
# [14] = qHTS assay for environmental chemicals that activate the Aryl hydrocarbon Receptor (AhR) signaling pathway (AID 651777); settings: 1A2-DRE human hepatoma cells, luciferase, 24 h; activation: stronger effect = higher value; further: % of control where 0% means no effect; nearly all actives have a fitted effect of over 15% in size
# How it was run: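 Luminescence (One-Glo, 30 min, room temperature) reports AhR-driven luciferase in stably transfected human hepatoma cells bearing DRE and CYP1A2 promoter. Cells (1,200/well) were treated with compound for 24 hr at 37 C in qHTS format.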
# [15] = molecular target: Peroxisome proliferator-activated receptor alpha (Homo sapiens) (UniProt Q07869); assay: qHTS assay for small molecule agonists of the peroxisome proliferator-activated receptor alpha (PPARalpha) signaling pathway (AID 651778); settings: PathHunter PPARalpha complementation, chemiluminescence, 6 h; stronger effect = higher value; further: % of control where 0% means no effect
# How it was run: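 Cells plated at 2,000/well and held overnight at 37 C, 5% CO2, then compound added by pin tool for 6 hr; after PathHunter detection reagent and 60 min at room temperature, chemiluminescence from enzyme complementation was read.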
# [16] = qHTS assay for small molecule agonists of the antioxidant response element (ARE) signaling pathway measured by Nrf2-dependant transcriptional activity - cell viability counter screen (AID 720653; active means well fitted curve in the direction sought with a large enough effect in the repeat runs; an effect the other way counts as inactive or inconclusive; further: on the % scale 0 is the no-effect control and ±100 the full control effect); settings: ARE-bla HepG2 viability, CellTiter-Glo ATP luminescence, 16 h; stronger effect = lower value
# How it was run: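 ARE-bla HepG2 cells (2,000/well) rested 5 hrs at 37C/5% CO2, then exposed to compounds in DMSO for 16 hrs. Viability was read in the same wells as intracellular ATP by luminescence, 30 min at room temperature after reagent addition.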
# [17] = qHTS assay for cell viability of HEK293 cells (AID 743288); settings: ATP luminescence (CellTiter-Glo), 18 h; max response: stronger effect = lower value; further: on the % scale 0 is the no-effect control and ±100 the full control effect; nearly all actives have a fitted effect of over 50% in size
# How it was run: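 ATP luminescence (CellTiter-Glo) reports metabolically competent cell number after parental HEK293 cells, 2,000/well, were treated with DMSO-dissolved compounds for 18 h at 37 C; reagent incubation 30 min, room temperature.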
# [18] = qHTS assay for cell viability of the p53RE-bla HCT-116 cell line (AID 743292); further: on the % scale 0 is the no-effect control and ±100 the full control effect; nearly all actives have a fitted effect of over 55% in size
# How it was run: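 ATP-based luminescent viability (CellTiter-Glo, 30 min RT) after 16 h compound treatment at 37 C of p53RE-bla HCT-116 cells, seeded at 4,000 cells/well and rested 5 h before dosing.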
# [19] = molecular target: Nuclear receptor subfamily 1 group I member 2 (Rattus norvegicus) (UniProt Q9R1A7); assay: qHTS assay for small molecule activators of the rat pregnane X receptor (rPXR) signaling pathway (AID 651751; call rule not given here; further: 0% is about no effect); settings: rPXR reporter cells, luciferase (One-Glo), 24 h
# [20] = measured here: cell count channel max response
# [21] = measured here: lipid channel max response
# Chain of Vitamin D3 receptor (Homo sapiens) (P11473 whole entry, looked up): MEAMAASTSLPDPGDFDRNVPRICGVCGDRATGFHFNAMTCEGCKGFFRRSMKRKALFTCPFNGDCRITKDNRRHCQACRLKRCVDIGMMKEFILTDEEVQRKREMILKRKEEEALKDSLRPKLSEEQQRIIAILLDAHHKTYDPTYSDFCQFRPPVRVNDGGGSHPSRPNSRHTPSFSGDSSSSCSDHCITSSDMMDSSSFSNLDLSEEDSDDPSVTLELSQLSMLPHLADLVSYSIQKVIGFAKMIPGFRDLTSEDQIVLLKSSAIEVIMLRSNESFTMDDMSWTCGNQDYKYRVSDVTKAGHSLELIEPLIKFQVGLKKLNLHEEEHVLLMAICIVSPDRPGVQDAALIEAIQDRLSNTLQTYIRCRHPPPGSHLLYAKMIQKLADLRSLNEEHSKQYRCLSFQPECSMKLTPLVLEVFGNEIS
# Chain of Peroxisome proliferator-activated receptor alpha (Homo sapiens) (Q07869 whole entry, looked up): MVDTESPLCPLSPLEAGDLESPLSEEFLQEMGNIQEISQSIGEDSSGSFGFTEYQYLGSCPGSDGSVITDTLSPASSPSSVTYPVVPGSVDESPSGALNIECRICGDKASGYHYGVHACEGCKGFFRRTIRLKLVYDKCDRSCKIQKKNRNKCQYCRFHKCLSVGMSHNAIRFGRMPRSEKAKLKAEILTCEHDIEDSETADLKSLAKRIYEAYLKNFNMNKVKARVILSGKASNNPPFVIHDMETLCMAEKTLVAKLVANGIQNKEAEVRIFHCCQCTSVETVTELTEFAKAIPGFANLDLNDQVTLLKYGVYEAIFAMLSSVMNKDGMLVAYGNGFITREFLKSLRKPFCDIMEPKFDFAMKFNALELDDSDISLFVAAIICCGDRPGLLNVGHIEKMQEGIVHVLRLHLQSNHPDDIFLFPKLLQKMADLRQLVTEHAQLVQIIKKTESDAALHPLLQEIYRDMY
# Chain of Cytochrome P450 3A4 (Homo sapiens) (P08684 whole entry, looked up): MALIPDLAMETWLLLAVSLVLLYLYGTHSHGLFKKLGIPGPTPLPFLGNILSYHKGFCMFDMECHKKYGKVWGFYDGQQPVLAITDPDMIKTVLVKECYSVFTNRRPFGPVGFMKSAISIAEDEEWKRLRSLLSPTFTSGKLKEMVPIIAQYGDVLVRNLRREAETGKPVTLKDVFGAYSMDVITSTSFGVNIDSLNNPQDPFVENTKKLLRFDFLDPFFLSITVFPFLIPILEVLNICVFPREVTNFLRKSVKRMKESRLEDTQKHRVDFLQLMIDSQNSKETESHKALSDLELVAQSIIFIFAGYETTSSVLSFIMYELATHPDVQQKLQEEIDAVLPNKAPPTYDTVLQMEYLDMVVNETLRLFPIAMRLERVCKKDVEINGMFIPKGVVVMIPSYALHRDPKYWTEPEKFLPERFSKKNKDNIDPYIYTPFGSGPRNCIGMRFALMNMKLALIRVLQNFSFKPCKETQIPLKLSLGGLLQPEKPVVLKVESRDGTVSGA
# Chain of Peroxisome proliferator-activated receptor gamma (Homo sapiens) (P37231 whole entry, looked up): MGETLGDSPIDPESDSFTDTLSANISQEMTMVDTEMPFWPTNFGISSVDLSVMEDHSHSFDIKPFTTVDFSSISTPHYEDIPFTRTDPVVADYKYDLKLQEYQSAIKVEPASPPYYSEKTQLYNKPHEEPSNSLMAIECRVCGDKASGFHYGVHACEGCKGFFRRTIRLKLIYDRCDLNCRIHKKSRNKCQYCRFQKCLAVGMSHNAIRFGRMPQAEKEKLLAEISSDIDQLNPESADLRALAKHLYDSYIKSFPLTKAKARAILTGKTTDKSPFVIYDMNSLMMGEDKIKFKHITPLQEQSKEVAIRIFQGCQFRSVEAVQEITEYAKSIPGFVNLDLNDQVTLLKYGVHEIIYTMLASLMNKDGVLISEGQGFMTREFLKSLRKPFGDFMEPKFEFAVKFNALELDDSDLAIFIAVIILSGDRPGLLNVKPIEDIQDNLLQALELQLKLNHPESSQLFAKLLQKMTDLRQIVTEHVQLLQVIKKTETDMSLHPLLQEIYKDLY
# Chain of Retinoic acid receptor RXR-alpha (Homo sapiens) (P19793 whole entry, looked up): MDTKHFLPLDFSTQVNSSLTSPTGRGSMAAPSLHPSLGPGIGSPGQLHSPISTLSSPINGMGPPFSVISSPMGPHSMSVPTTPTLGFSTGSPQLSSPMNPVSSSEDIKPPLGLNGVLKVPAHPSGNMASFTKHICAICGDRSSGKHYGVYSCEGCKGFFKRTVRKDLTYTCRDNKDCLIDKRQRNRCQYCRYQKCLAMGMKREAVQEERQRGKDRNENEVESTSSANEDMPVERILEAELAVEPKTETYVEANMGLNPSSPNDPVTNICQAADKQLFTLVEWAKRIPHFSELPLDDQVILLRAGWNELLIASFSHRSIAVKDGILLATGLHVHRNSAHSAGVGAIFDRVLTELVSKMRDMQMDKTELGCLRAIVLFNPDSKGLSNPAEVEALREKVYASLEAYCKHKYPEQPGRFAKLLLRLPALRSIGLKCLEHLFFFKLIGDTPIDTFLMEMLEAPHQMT
# Chain of Nuclear receptor subfamily 1 group I member 2 (Rattus norvegicus) (Q9R1A7 whole entry, looked up): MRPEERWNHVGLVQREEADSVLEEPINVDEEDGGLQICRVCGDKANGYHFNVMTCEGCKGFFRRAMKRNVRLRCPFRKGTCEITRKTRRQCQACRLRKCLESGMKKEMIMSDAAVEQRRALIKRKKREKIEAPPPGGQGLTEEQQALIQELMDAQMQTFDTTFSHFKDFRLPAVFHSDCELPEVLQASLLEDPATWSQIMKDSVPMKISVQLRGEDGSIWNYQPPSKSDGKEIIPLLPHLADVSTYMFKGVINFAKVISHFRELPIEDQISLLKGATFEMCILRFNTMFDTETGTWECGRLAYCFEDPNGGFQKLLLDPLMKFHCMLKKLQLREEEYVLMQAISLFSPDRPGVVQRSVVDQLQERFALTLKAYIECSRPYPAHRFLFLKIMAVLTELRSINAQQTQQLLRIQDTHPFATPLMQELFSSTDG
# Chain of Ubiquitin carboxyl-terminal hydrolase 1 (Homo sapiens) (O94782 whole entry, looked up): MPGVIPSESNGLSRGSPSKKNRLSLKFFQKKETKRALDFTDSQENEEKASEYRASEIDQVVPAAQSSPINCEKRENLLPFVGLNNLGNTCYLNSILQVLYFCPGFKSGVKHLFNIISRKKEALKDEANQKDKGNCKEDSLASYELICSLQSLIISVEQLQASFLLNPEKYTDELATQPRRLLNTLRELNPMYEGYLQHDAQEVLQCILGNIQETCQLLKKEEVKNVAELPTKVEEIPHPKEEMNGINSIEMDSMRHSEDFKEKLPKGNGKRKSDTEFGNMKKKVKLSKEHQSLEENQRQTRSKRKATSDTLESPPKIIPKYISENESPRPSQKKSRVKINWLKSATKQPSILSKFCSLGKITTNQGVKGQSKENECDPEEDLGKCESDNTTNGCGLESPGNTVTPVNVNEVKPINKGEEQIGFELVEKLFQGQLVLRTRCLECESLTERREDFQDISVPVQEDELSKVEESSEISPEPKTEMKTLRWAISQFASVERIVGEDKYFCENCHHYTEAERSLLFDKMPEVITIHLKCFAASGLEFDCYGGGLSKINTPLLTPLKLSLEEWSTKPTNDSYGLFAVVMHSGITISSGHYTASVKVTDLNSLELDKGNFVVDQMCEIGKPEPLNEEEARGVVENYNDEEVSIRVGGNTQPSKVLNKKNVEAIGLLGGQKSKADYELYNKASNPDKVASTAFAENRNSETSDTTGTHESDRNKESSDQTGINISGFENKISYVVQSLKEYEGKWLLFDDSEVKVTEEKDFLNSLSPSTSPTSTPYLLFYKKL
compound,measurement,setting,value
CC(=O)C1CC[C@H]2C3CC[C@@H]4CC(O)CC[C@@]4(C)C3CC[C@]12C (some centres undefined),Potency,[1],inactive
same,Potency,[2],inactive
same,Potency,[3],inactive
same,"activity change, negative = inhibition",[4],12.3% (inactive)
same,max response,[4]; [20],9.69%
same,max response,[4]; [21],25.9%
same,Potency,[5],inactive
C[C@@]12CCC3C(CC[C@@H]4CC(O)CC[C@@]34C)C1CCC2O (some centres undefined),Potency,[1],inactive
same,Potency,[2],inactive
same,Potency,[3],inactive
same,"activity change, negative = inhibition",[4],5.33% (inactive)
same,max response,[4]; [20],18.2%
same,max response,[4]; [21],26%
same,Potency,[5],inactive
NC(=O)c1ccc(N)nc1,Potency,[1],inactive
same,Potency,[2],inactive
same,Potency,[3],inactive
same,"activity change, negative = inhibition",[4],2.67% (inactive)
same,max response,[4]; [20],16.6%
same,max response,[4]; [21],22.3%
same,Potency,[5],inactive
CC(C)c1cc2c(c(O)c1O)[C@]1(C(=O)O)CCCC(C)(C)C1CC2 (some centres undefined),Potency,[1],0.316 µM (active)
same,Potency,[6],inactive
same,Potency,[2],inactive
same,Potency,[3],inactive
same,"activity change, negative = inhibition",[4],4.21% (inactive)
same,max response,[4]; [20],-11.1%
same,max response,[4]; [21],-4.62%
same,Potency,[5],inactive
CC(=O)OC1CCC23C(=O)OC45CCC(C6=CC(=O)OC6)C4(C)CCC2C5CCC3(O)C1 (centres undefined),Potency,[1],inactive
same,Potency,[2],inactive
same,Potency,[3],inactive
same,"activity change, negative = inhibition",[4],-4.87% (inactive)
same,max response,[4]; [20],6.6%
same,max response,[4]; [21],2.69%
same,Potency,[5],inactive
CC(C)Nc1nc(Cl)nc(NC(C)C)n1,Potency,[1],inactive
same,Potency,[2],inactive
same,Potency,[3],inactive
same,"activity change, negative = inhibition",[4],3.35% (inactive)
same,max response,[4]; [20],5.6%
same,max response,[4]; [21],10.8%
same,Potency,[5],inactive
same,max response,[7],16.2%
same,outcome,[8],inactive
same,outcome,[9],inactive
same,max response,[10],7.09%
same,max response,[11],-10.2%
same,max response,[12],-2.39% (inactive)
same,activation,[13],-2.19% (inactive)
same,activation,[14],0.683% (inactive)
same,max response,[15],-0.58% (inactive)
same,max response,[16],-2.76% (inactive)
same,max response,[17],-5.95% (inactive)
same,Potency,[18],inactive
same,max response,[19],-1.62% (inactive)
COP(N)(=O)SC (centres undefined),Potency,[1],inactive
same,Potency,[2],inactive
same,Potency,[3],inactive
same,"activity change, negative = inhibition",[4],4.67% (inactive)
same,max response,[4]; [20],0.934%
same,max response,[4]; [21],6.43%
same,Potency,[5],inactive
same,max response,[7],57.3% and -26.4%
same,outcome,[8],inactive
same,outcome,[9],inactive
same,max response,[10],-14.8% and -10.1%
same,max response,[11],-17.3% and -16.5%
same,max response,[12],-4.89% (inactive) and -18.9% (inactive)
same,activation,[13],0.404% (inactive) and 2.15% (inactive)
same,activation,[14],-0.0851% (inactive) and 1.26% (inactive)
same,max response,[15],-4.83% (inactive) and -1.06% (inactive)
same,max response,[16],9.18% (inactive) and -6.05% (inactive)
same,max response,[17],-4.36% (inactive) and -1.51% (inactive)
same,Potency,[18],inactive
same,max response,[19],-2.32% (inactive) and -2.07% (inactive)
C[C@]12CCC(=O)C=C1CCc1ccc(O)cc12,Potency,[1],25.1 µM (active)
same,Potency,[6],inactive
same,Potency,[2],inactive
same,Potency,[3],inactive
same,"activity change, negative = inhibition",[4],-0.872% (inactive)
same,max response,[4]; [20],-10.5%
same,max response,[4]; [21],-4.41%
same,Potency,[5],inactive

# — PubChem BioAssay (NCATS)
